This is part of a sample that, as a whole, favours compounds with a hit. Of some 83,000 tested, about 20% had one in any assay.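 Assay: single dose, 48 h. Readout: percent growth (0 = no net growth; negative = cell death). Active: <10.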 A number with no mark means an inactive call. Calls of active or inactive are those of the source.

Among the test systems are SK-MEL-2 melanoma; EKVX NSCLC; SN12C renal; UO-31 renal; TK-10 renal; CAKI-1 renal; A498 renal; CCRF-CEM leukemia; MOLT-4 leukemia; ACHN renal.
Assay in all cases: NCI-60 one-dose screen, 48 h (100 = growth as untreated, 0 = no growth, -100 = all killed)
What all share (conditions): 10 µM unless noted

In the case of `Cc1ccc(-c2cnc3sc4ccc(Cl)cc4n23)cc1`, the growth in the assay on SK-MEL-2 melanoma is 103%; with EKVX NSCLC it was 67.1%; in the assay on SN12C renal, 93%; with UO-31 renal it was 64.9%; in the assay on TK-10 renal, 158%; in the assay with CAKI-1 renal it was 84.2%. Also, the growth with A498 renal was 88.2%; with CCRF-CEM leukemia, 106%; in the assay on MOLT-4 leukemia, 96.7%.
`CN1CCN(Cc2ccc(NC(=O)c3ccc(C#N)c(C#Cc4cnc(N)c5ncccc45)c3)cc2C(F)(F)F)CC1`: the growth was 72.4% with SK-MEL-2 melanoma; 96.6% with EKVX NSCLC; 86.3% in the assay with SN12C renal; -81.8% (active) with UO-31 renal; 76.9% in the assay on TK-10 renal; 94.1% with CAKI-1 renal. In addition, the growth in the assay on A498 renal is 89.5%; in the assay with CCRF-CEM leukemia it was 27%; with MOLT-4 leukemia it was 59.6%.
`CN=C1C=C/C(=N/N=c2/ccn(O)cc2C)C=C1C`: the growth is 97.6% with SK-MEL-2 melanoma; 87.4% with EKVX NSCLC; 90% with SN12C renal; 77.6% with UO-31 renal; 118% with TK-10 renal; 93.9% in the assay with CAKI-1 renal. Moreover, the values for the growth in the assay on A498 renal, in the assay on CCRF-CEM leukemia and in the assay with MOLT-4 leukemia were 96%, 105% and 89.1%, respectively.
As for `COc1cc2c(cc1OCCCOc1cc3c(cc1OC)C(=O)N1CCC[C@H]1C=N3)C=CC(C)(C)O2`, the growth in the assay on SK-MEL-2 melanoma is 88.4%; in the assay with EKVX NSCLC, 154%; in the assay on SN12C renal, 94.3%; in the assay on UO-31 renal, 96.5%; in the assay on TK-10 renal it was 187%; with CAKI-1 renal, 106%. The growth with A498 renal was 98.8%; in the assay with CCRF-CEM leukemia, 6.05% (active); in the assay with MOLT-4 leukemia it was 65%.
As for `CN(C)c1ccc(/C=C(\C#N)c2nc3ccccc3n2C)cc1`, the growth in the assay with SK-MEL-2 melanoma was 46.6%; with EKVX NSCLC, 28.3%; in the assay with SN12C renal, 54%; in the assay with UO-31 renal it was 46.2%; in the assay with TK-10 renal, 37.7%; in the assay on ACHN renal, 55.3%. Moreover, the values for the growth in the assay on CCRF-CEM leukemia and in the assay with MOLT-4 leukemia were 31.2% and 29.5%, respectively.
As for `Oc1c(C(c2ccc(F)cc2)N2CCCCC2)ccc2cncnc12` (centres undefined), the growth in the assay with SK-MEL-2 melanoma is -16.6% (active); in the assay with EKVX NSCLC, 16.9%; in the assay on SN12C renal, 10%; in the assay on UO-31 renal it was 11%; with TK-10 renal, 9.03% (active); in the assay on CAKI-1 renal, 19%. The growth with A498 renal is -8.07% (active); in the assay on CCRF-CEM leukemia it was 18.5%; in the assay on MOLT-4 leukemia, 13.1%.
As for `COc1cc(CN2CCO[C@H](COc3cccc(F)c3)C2)ccc1Cl`, the growth with SK-MEL-2 melanoma was 31%; in the assay on EKVX NSCLC, 46.3%; in the assay on SN12C renal it was 29.3%; in the assay on UO-31 renal it was 45.6%; in the assay on TK-10 renal it was 46.9%; in the assay on CAKI-1 renal, 41.3%. The values for the growth in the assay with A498 renal, in the assay on CCRF-CEM leukemia and in the assay with MOLT-4 leukemia were 30.6%, 42.8% and 52.8%, respectively.
Take `COc1ccc(-c2cnc3ccnn3c2-c2cc(OC)c(OC)c(OC)c2)cc1`: the growth was 36.9% in the assay on SK-MEL-2 melanoma; 42% in the assay on SN12C renal; 48.3% in the assay with UO-31 renal; 59.6% in the assay on TK-10 renal; 47.3% with ACHN renal; 46.5% with CAKI-1 renal. In addition, the growth in the assay on A498 renal is -5.57% (active); in the assay with CCRF-CEM leukemia, 16.3%; with MOLT-4 leukemia it was 46.7%.
With `CC(C)N=C1CCCC1C(=S)SSC(=S)C1CCCC1=NC(C)C` (centres undefined), the growth is 94.7% in the assay with SK-MEL-2 melanoma; 58.1% in the assay with SN12C renal; 54.3% in the assay with UO-31 renal; 109% in the assay on TK-10 renal; 68.4% in the assay on ACHN renal; 39.3% in the assay on CAKI-1 renal. In addition, the results for the growth in the assay on A498 renal, in the assay on CCRF-CEM leukemia and in the assay with MOLT-4 leukemia were 83.4%, 22.9% and 61.2%, respectively.
For `CC(COC(=O)c1ccccc1)N1CC2CCC(C1)O2` (centres undefined), the growth in the assay on SK-MEL-2 melanoma is 107%; with SN12C renal it was 99.8%; in the assay on UO-31 renal, 86%; in the assay on TK-10 renal, 111%; with ACHN renal, 104%; in the assay with CAKI-1 renal, 96.5%. For the same molecule, the growth is 89.5% with A498 renal, 92.7% with CCRF-CEM leukemia and 100% in the assay with MOLT-4 leukemia.
As to `Cc1ccc(N2C3c4ccccc4N(S(=O)(=O)c4ccc(C)cc4)C2c2ccccc2N3S(=O)(=O)c2ccc(C)cc2)cc1`, the growth was 111% in the assay with SK-MEL-2 melanoma; 94.9% in the assay with SN12C renal; 91.1% with UO-31 renal; 128% in the assay on TK-10 renal; 95.2% with ACHN renal; 100% with CAKI-1 renal. Moreover, the growth is 97% with A498 renal, 89.2% with CCRF-CEM leukemia and 93.5% with MOLT-4 leukemia.
For `CCCCCCCCNC(C)C(O)c1ccc(SC(C)C)cc1` (centres undefined), the growth was 71.4% in the assay on SK-MEL-2 melanoma; 25.2% with EKVX NSCLC; 60.9% in the assay on SN12C renal; 6.81% (active) in the assay with TK-10 renal; -56.8% (active) in the assay with CAKI-1 renal; 96.8% in the assay on A498 renal. The growth in the assay on CCRF-CEM leukemia is -0.667% (active); with MOLT-4 leukemia, -46.6% (active).
For `COc1cc2c(cc1OC)C(=O)C(Br)CC2` (centres undefined), the growth in the assay on SK-MEL-2 melanoma was 81.6%; with SN12C renal it was 44.4%; in the assay on UO-31 renal, 39.4%; with TK-10 renal, 53.7%; in the assay with ACHN renal, 42.1%; in the assay with CAKI-1 renal, 10.4%. For the same molecule, the growth in the assay with A498 renal is 73.6%; with CCRF-CEM leukemia, 3.35% (active); with MOLT-4 leukemia, 13.3%.
Turning to `COc1ccc(C2C=C(c3ccc(Cl)cc3)N=C3SC=CN32)cc1` (centres undefined), the growth in the assay on SK-MEL-2 melanoma is 113%; in the assay on SN12C renal it was 114%; in the assay with UO-31 renal it was 88.5%; in the assay with TK-10 renal it was 118%; with ACHN renal, 107%; in the assay on CAKI-1 renal, 101%. Besides, the values for the growth with A498 renal, in the assay on CCRF-CEM leukemia and in the assay on MOLT-4 leukemia were 104%, 88.2% and 104%, respectively.
Turning to `COc1ccc(/C=C/C(=O)c2ccc(NC(=O)CSc3nnc(-c4ccc(OC)cc4)n3-c3ccccc3)cc2)cc1`, the growth with SK-MEL-2 melanoma was 95.5%; in the assay with EKVX NSCLC, 95.5%; in the assay on SN12C renal it was 96.5%; in the assay with TK-10 renal it was 109%; in the assay on ACHN renal, 106%; in the assay with A498 renal, 109%. Moreover, the growth in the assay with CCRF-CEM leukemia was 95%; in the assay with MOLT-4 leukemia it was 88%.
In the case of `CN1CCN(c2ccc(N3Cc4ccccc4OC4=C3C(=O)c3c(O)ccc(O)c3C4=O)cn2)CC1`, the growth with SK-MEL-2 melanoma was -36.8% (active); in the assay with EKVX NSCLC, -1.22% (active); in the assay on SN12C renal, -62% (active); in the assay with TK-10 renal it was -98.7% (active); in the assay on ACHN renal it was -100% (active); in the assay with A498 renal, -20.7% (active). The values for the growth with CCRF-CEM leukemia and in the assay on MOLT-4 leukemia were -12.7% (active) and -17.8% (active), respectively.
In the case of `COC1CC(N)C2OC(c3ccccc3)OCC2O1` (centres undefined), the growth is 114% with SK-MEL-2 melanoma; 99.3% in the assay with SN12C renal; 97.6% in the assay with UO-31 renal; 101% with TK-10 renal; 99.3% with ACHN renal; 96.8% in the assay with CAKI-1 renal. Further, the growth with A498 renal was 111%; in the assay with CCRF-CEM leukemia, 93.3%; in the assay on MOLT-4 leukemia it was 100%.

Source of the values: PubChem BioAssay (NCI).
